Results on 37 molecules are retold here after PubChem BioAssay (NCI).

The panel holds about 83,000 compounds, 20% with a hit somewhere; the sample as a whole holds those more often.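 The test compound was applied at a single concentration to cells in 96-well plates for 48 hours, and percent growth was recorded.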 A number with no mark means an inactive call. Calls of active or inactive are those of the source. The calls were made as follows: active = growth percent below 10; inactive = the rest.

For the first test, the system named is HCC-2998 colon. The experiment in a line: NCI-60 one-dose screen, 48 h (100 = growth as untreated, 0 = no growth, -100 = all killed). The settings on record: 10 µM.
Take `Cc1n[nH]c(C)c1N=Nc1cccc2c1C(=O)c1ccccc1C2=O`: the growth was 96.1%.
On to `O=C(CCCCNC(=O)c1nc(-c2ccccc2)n(-c2ccccc2)n1)NO`, for which the growth is 94.4%.
As to `Cc1c(Cl)cccc1NC(=O)CN1CCOCC1`, the growth was 103%.
On the same count and under the same terms, the same measure for `COc1ccc2nc3cc(Cl)ccc3c(N)c2c1`: -99% (active).
Still for that read-out and setting: the same measure for `Cc1ccc(C(=O)/C=C/c2ccccc2)s1`: 101%.
As to `CN1C(=O)C2(Nc3cc(Cl)ccc3S2)c2cc(Cl)ccc21` (centres undefined), the growth is 93.5%.
Same read-out and setting: then `COc1cc(CNC(=O)C2CSC3(C)c4ccccc4C(=O)N23)cc(OC)c1OC` (centres undefined), with 95.5%; and `Brc1ccc2c(c1)-c1ccccc1C1=NCCN12`, with 13.5%.
Still for that read-out and setting: then `COc1cc(-c2nn(-c3ccc(NC(=O)NCCNS(=O)(=O)c4ccc(F)cc4)cc3)cc2-c2ccncc2)ccc1Cl`, with 6.84% (active); and `Cc1cc(Cl)ccc1Nc1nc(C(F)(F)F)ccc1C(=O)N/N=C/c1cccc(O)c1`, with 31.9%; and `CS(=O)(=O)c1nccc(-c2c(-c3cccc(OCc4ccc(F)cc4)c3)nc3sccn23)n1`, with -16.3% (active).
With `COc1cc(/C=C/c2cc(/C=C/c3ccc(O)c(OC)c3)n(C(=O)Nc3ccc(C)cc3)n2)ccc1O`, the growth was 2.19% (active).
Same read-out and setting: the same measure for `COc1cc2cc(Oc3ccc(NC(=O)c4cccc(C(F)(F)F)c4)cc3)c(C)nc2cc1OC`: 62.3%; for `CCc1cc(Cl)c(OC)c(C(=O)NCC2CCCN2CC)c1O` (centres undefined): 96.4%; for `CN1CCc2c(sc3nc4n(-c5ccc(Cl)cc5)cnn4c(=O)c23)C1`: 104%.
Same read-out and setting: the same measure for `O=C(N/N=C/c1ccc([N+](=O)[O-])cc1)c1ccccc1Nc1cccc(C(F)(F)F)c1`: 99.5%; for `COc1ccc(/C=C2\CCCC3=C2NC(N)=NC3c2ccc(OC)c(OC)c2)cc1OC` (centres undefined): 88%.
Still for that read-out and setting: then `CCOC(=O)CN(c1sc(C)c(C)c1C(=O)OCC)S(=O)(=O)c1ccc(C)cc1`, with 100%; and `CCC(=O)OC1CCC2C3CCC(=O)OC3C(C)(CCC(=O)O)CC12C` (centres undefined), with 5.22% (active); and `CNC(=O)c1cn(C2CC2)c2cc(N3CCN(C(=O)c4cc(OC)c(OC)c(OC)c4)CC3)c(F)cc2c1=O`, with 113%.
For the molecule `CCCCN(CCCC)C(=O)[C@H](CC)[C@@H]1CC[C@@H](C)[C@@H]([C@H](C)[C@@H](O)[C@@H](C)C(=O)[C@H](CC)C2O[C@]3(C=CC(=O)[C@]4(CC[C@@](C)([C@H]5CC[C@](O)(CC)[C@H](C)O5)O4)O3)[C@H](C)C[C@@H]2C)O1` (some centres undefined), the growth is 39%.
Still for that read-out and setting: the same measure for `CCn1c2ccc(O)cc2c2c(C)c3c[n+](C)ccc3c(C)c21`: 35.1%; for `COc1ccc(Cl)cc1Nc1nc(C(F)(F)F)ccc1C(=O)N/N=C/c1cc(OC)c(OC)c(OC)c1`: 8.93% (active).
As to `O=C(CI)OCC(COC(=O)CI)OC(=O)CI`, the growth was 102%.
As to `COc1ccc(-c2cc(-c3ccc(OC)c(OC)c3)nc(SCCCC(=O)NO)n2)cc1`, the growth is -15.7% (active).
Still for that read-out and setting: the same measure for `O=C(CSc1nnc(-c2ccc(Cl)cc2)o1)Nc1ccc(C(=O)/C=C/c2ccc(Cl)cc2)cc1`: 93.1%; for `CCCc1cn(CC(=O)Nc2nc3ccccc3s2)nn1`: 116%; for `COc1ccc2c(c1)CC=C1[C@@H]2CC[C@]2(C)C(=O)/C(=N/O)C[C@@H]12`: 79.7%.
As for `Cc1ccc(Cl)cc1NC(=O)CCl`, the growth was 114%.
The same measure, in the same setting: then `O=C(CCCSc1nc(-c2ccccc2)cc(-c2ccc(Cl)cc2)n1)NO`, with 12.7%; and `CC(=O)N[C@H](C(=O)N[C@@H](CCCNC(=N)N)C(=O)N[C@@H](CCCCN)C(=O)N[C@@H](CCCNC(=N)N)C(=O)N[C@]1(C)CCCCCC/C=C\CCC[C@@](C)(C(=O)N[C@@H](CCCNC(=N)N)C(=O)N[C@@H](CCC(=O)O)C(=O)N[C@@H](CC(C)C)C(=O)N[C@H](C(=O)N[C@@H](CCC(=O)O)C(N)=O)C(C)C)NC(=O)[C@H](CCC(N)=O)NC(=O)[C@H](CC(C)C)NC(=O)[C@H](CC(C)C)NC(=O)[C@H](CCCNC(=N)N)NC(=O)[C@H](CCCNC(=N)N)NC(=O)[C@H](CC(C)C)NC1=O)C(C)C`, with 24.8%.
Same read-out and setting: then `COc1ccc(-c2cc(-c3ccccc3)nc(SCCCC(=O)NO)n2)cc1`, with -16.6% (active).

A further test concerns KM12 colon. Described as above. The settings on record: 10 µM.
Regarding `Cc1n[nH]c(C)c1N=Nc1cccc2c1C(=O)c1ccccc1C2=O`, the growth was 99.5%.
On the same count and under the same terms, then `O=C(CCCCNC(=O)c1nc(-c2ccccc2)n(-c2ccccc2)n1)NO`, with 92.9%; and `Cc1c(Cl)cccc1NC(=O)CN1CCOCC1`, with 97.3%.
Still for that read-out and setting: then `COc1ccc2nc3cc(Cl)ccc3c(N)c2c1`, with -84.3% (active); and `Cc1ccc(C(=O)/C=C/c2ccccc2)s1`, with 92.8%; and `CC(=O)/C(=C/c1ccc(Br)cc1)C(=O)c1ccccc1`, with 58.6%.
For `CN1C(=O)C2(Nc3cc(Cl)ccc3S2)c2cc(Cl)ccc21` (centres undefined), the growth is 99%.
With `COc1cc(CNC(=O)C2CSC3(C)c4ccccc4C(=O)N23)cc(OC)c1OC` (centres undefined), the growth was 106%.
On the same count and under the same terms, the same measure for `Brc1ccc2c(c1)-c1ccccc1C1=NCCN12`: 10.9%.
`COc1cc(-c2nn(-c3ccc(NC(=O)NCCNS(=O)(=O)c4ccc(F)cc4)cc3)cc2-c2ccncc2)ccc1Cl`: the growth is 2.84% (active).
On the same count and under the same terms, the same measure for `Cc1cc(Cl)ccc1Nc1nc(C(F)(F)F)ccc1C(=O)N/N=C/c1cccc(O)c1`: 41.8%; for `CS(=O)(=O)c1nccc(-c2c(-c3cccc(OCc4ccc(F)cc4)c3)nc3sccn23)n1`: 38.9%; for `COc1cc(/C=C/c2cc(/C=C/c3ccc(O)c(OC)c3)n(C(=O)Nc3ccc(C)cc3)n2)ccc1O`: -1.13% (active).
Same read-out and setting: the same measure for `CCCN(CCC)C(=O)[C@H](CC)[C@@H]1CC[C@@H](C)[C@@H]([C@H](C)[C@@H](O)[C@@H](C)C(=O)[C@H](CC)C2O[C@]3(C=C[C@@H](O)[C@]4(CC[C@@](C)([C@H]5CC[C@](O)(CC)[C@H](C)O5)O4)O3)[C@H](C)C[C@@H]2C)O1` (some centres undefined): 19.9%.
Still for that read-out and setting: the same measure for `COc1cc2cc(Oc3ccc(NC(=O)c4cccc(C(F)(F)F)c4)cc3)c(C)nc2cc1OC`: 25.8%.
With `CCc1cc(Cl)c(OC)c(C(=O)NCC2CCCN2CC)c1O` (centres undefined), the growth was 101%.
The same measure, in the same setting: then `CN1CCc2c(sc3nc4n(-c5ccc(Cl)cc5)cnn4c(=O)c23)C1`, with 103%.
Still for that read-out and setting: the same measure for `O=C(N/N=C/c1ccc([N+](=O)[O-])cc1)c1ccccc1Nc1cccc(C(F)(F)F)c1`: 141%.
On the same count and under the same terms, then `COc1ccc(/C=C2\CCCC3=C2NC(N)=NC3c2ccc(OC)c(OC)c2)cc1OC` (centres undefined), with 32.1%; and `CCOC(=O)CN(c1sc(C)c(C)c1C(=O)OCC)S(=O)(=O)c1ccc(C)cc1`, with 96%.
For the molecule `CC(=O)OC1CC2C(C)(C)CCC[C@]2(C)C2=C1C(O)=C(C(C)C)C(=O)C2=O` (some centres undefined), the growth is -77.7% (active).
Same read-out and setting: then `CCC(=O)OC1CCC2C3CCC(=O)OC3C(C)(CCC(=O)O)CC12C` (centres undefined), with 25.7%.
Still for that read-out and setting: then `CNC(=O)c1cn(C2CC2)c2cc(N3CCN(C(=O)c4cc(OC)c(OC)c(OC)c4)CC3)c(F)cc2c1=O`, with 102%.
On the same count and under the same terms, then `CCCCN(CCCC)C(=O)[C@H](CC)[C@@H]1CC[C@@H](C)[C@@H]([C@H](C)[C@@H](O)[C@@H](C)C(=O)[C@H](CC)C2O[C@]3(C=CC(=O)[C@]4(CC[C@@](C)([C@H]5CC[C@](O)(CC)[C@H](C)O5)O4)O3)[C@H](C)C[C@@H]2C)O1` (some centres undefined), with 55.6%.
`CCn1c2ccc(O)cc2c2c(C)c3c[n+](C)ccc3c(C)c21`: the growth was 21.5%.
Still for that read-out and setting: then `COc1ccc(Cl)cc1Nc1nc(C(F)(F)F)ccc1C(=O)N/N=C/c1cc(OC)c(OC)c(OC)c1`, with 30.6%; and `O=C(CI)OCC(COC(=O)CI)OC(=O)CI`, with 102%.
The same measure, in the same setting: then `COc1ccc(-c2cc(-c3ccc(OC)c(OC)c3)nc(SCCCC(=O)NO)n2)cc1`, with 15.7%; and `O=C(CSc1nnc(-c2ccc(Cl)cc2)o1)Nc1ccc(C(=O)/C=C/c2ccc(Cl)cc2)cc1`, with 97.8%.
Same read-out and setting: the same measure for `CCCc1cn(CC(=O)Nc2nc3ccccc3s2)nn1`: 109%; for `COc1ccc2c(c1)CC=C1[C@@H]2CC[C@]2(C)C(=O)/C(=N/O)C[C@@H]12`: 92.6%.
On to `Cc1ccc(Cl)cc1NC(=O)CCl`, for which the growth is 96.1%.
`O=C(CCCSc1nc(-c2ccccc2)cc(-c2ccc(Cl)cc2)n1)NO`: the growth was 24.7%.
Same read-out and setting: then `CC(=O)N[C@H](C(=O)N[C@@H](CCCNC(=N)N)C(=O)N[C@@H](CCCCN)C(=O)N[C@@H](CCCNC(=N)N)C(=O)N[C@]1(C)CCCCCC/C=C\CCC[C@@](C)(C(=O)N[C@@H](CCCNC(=N)N)C(=O)N[C@@H](CCC(=O)O)C(=O)N[C@@H](CC(C)C)C(=O)N[C@H](C(=O)N[C@@H](CCC(=O)O)C(N)=O)C(C)C)NC(=O)[C@H](CCC(N)=O)NC(=O)[C@H](CC(C)C)NC(=O)[C@H](CC(C)C)NC(=O)[C@H](CCCNC(=N)N)NC(=O)[C@H](CCCNC(=N)N)NC(=O)[C@H](CC(C)C)NC1=O)C(C)C`, with -16.9% (active); and `COc1ccc(-c2cc(-c3ccccc3)nc(SCCCC(=O)NO)n2)cc1`, with 17.3%; and `COc1ccc(C(=O)N2C=Cc3ccccc3C2C#N)cc1` (centres undefined), with 89.6%.
Still for that read-out and setting: the same measure for `COc1ccc(-c2cc(-c3ccc(Cl)cc3)nc(SCCCC(=O)NO)n2)cc1OC`: 21.7%.
